We go through nine compounds from PubChem BioAssay.

A short description of experiment [1]: reducers of endogenous Her2 protein level, primary screen, SKBR3 breast tumor cells, AlphaScreen, ATP viability (AID 461).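 As to Her2 level: lower value means less Her2 protein in the cells.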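 As to viability: percent of carrier control wells set as 100% viability.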 The settings on record: 18-24 h, measured here: SKBR3 viability, ATP luminescence, at 10 µM. A general note: Bead proximity is the source of the signal in Alpha formats.
Experiment [2] concerns the target Receptor tyrosine-protein kinase erbB-2 (Homo sapiens) (UniProt P04626). The experiment is described as above. The settings on record: 18-24 h, at 10 µM, stronger effect = lower value.
Experiment [3] in a line: SK-BR-3 cell growth inhibitors, pilot screen, 24 h, human (AID 572;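 active = viability at or below 10% of carrier control in both of two separate runs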;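 also: compound exposure lasted between 18 and 24 h rather than exactly 24 h; 100% = carrier-treated control wells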). To be noted: SK-BR-3 viability, CellTiter-Glo luminescence, at 10 µM, stronger effect = lower value.
A short description of experiment [4]: HUVEC growth inhibition – cell-based, human, primary screen (AID 575;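 active = viability at or below 30% in both replicate assays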;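 also: 100% = median of untreated cell wells with 0.1% DMSO on each plate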). The settings on record: HUVEC proliferation, CellTiter-Glo luminescence, 72 h; at 10 µM; stronger effect = lower value.
Experiment [5] in a line: growth inhibitors of H69AR lung tumor, primary screen, human, duplicate replicates (AID 580;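 active = viability at or under a set limit in both replicates, limit being median viability minus 3 SD, cut at about 48% in these data, passing the limit was not always enough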;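 also: 100% = mean luminescence of untreated wells and 0% = no signal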). The settings on record: H69AR lung tumor cells viability, ATP luminescence, 72 h; at 10 µM; stronger effect = lower value.
Experiment [6] is described as follows: reversal of MRP1-mediated doxorubicin resistance, pilot screen, H69AR cells, doxorubicin co-treatment (AID 601;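 active = viability loss from added drug above about 55%, and viability with drug at most 40%, in both replicates, limit read from the data, passing the limit was not always enough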). To be noted: CellTiter-Glo, 72 h, at 10 µM; for differential viability (reversal): stronger effect = higher value.
A short description of experiment [7]: 384-well plate pilot, post-Golgi transport modulator project, inhibition of yeast transport mutant growth (AID 636; in the data active = inhibition above about 31%). To be noted: absorbance 615 nm, about 18 h, stronger effect = higher value.
A short description of experiment [8]: growth suppression of yeast trafficking mutant, preliminary HTS, modulators of trafficking downstream of Golgi apparatus project, 1536-format plate, OD 615 nm (AID 637; in the data active = inhibition above about 30%). The settings on record: yeast transport mutant growth, absorbance 615 nm, 18 h; stronger effect = higher value.
The nature of experiment [9]: OD615 S. cerevisiae growth inhibition, permissive medium, pilot counter-assay, permissive growth control for S. cerevisiae lifespan shortening project (AID 705;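 active = growth inhibition above 25% in both replicates, a cutoff set 3 SD above the mean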). The settings on record: OD615, 24 h, at 10 µM, stronger effect = higher value.
A short description of experiment [10]: Restrictive medium S. cerevisiae growth inhibition, OD615, pilot screen of yeast lifespan reduction project, restrictive growth control (AID 706;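 active = growth inhibition above a set limit, 3 SD over mean compound inhibition, in both replicates, cut at about 43% in these data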;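 also: modified DeaD lifespan yeast strain shifted to restrictive glucose medium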). The settings on record: OD615, 48 h, at 10 µM, stronger effect = higher value.
Experiment [11] is described as follows: viability gain of MRP-1-high H69AR cells under doxorubicin, pilot screen, MRP-1 activator project, CellTiter-Glo, duplicate (AID 807;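 active = viability increase at or above a cutoff of the median across tested compounds plus 3 SD, cut at about 8.5% in these data, passing the limit was not always enough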;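 also: compound pretreatment 18-22 h then 72 h combined with doxorubicin; 0% = doxorubicin alone and 100% = vehicle without doxorubicin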). The settings on record: H69AR viability with doxorubicin, CellTiter-Glo luminescence; at 10 µM; stronger effect = higher value. (In general: Cellular ATP, detected with luciferase, serves as a proxy for viable cell number.)
Experiment [12] can be described thus: growth suppression of beta-catenin knockout HCT116, pilot screen, human colon tumor cells (AID 823;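 active = cell viability at or below a set limit in both duplicate runs, the limit being the all-compound median minus 4 SD, cut at about 23% in these data, passing the limit was not always enough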;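 also: 0% = wells killed by 20 µM Hyamine and 100% = untreated DMSO cell wells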). The settings on record: CellTiter-Glo, 60 h, at 10 µM, stronger effect = lower value.
Experiment [13] in a line: growth suppression of PTEN-deleted HCT116, pilot screen, cell-based, HCT116 clonal line, CellTiter-Glo (AID 824;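 active = viability at or below 27.92% in each of two runs, the all-compound median minus 4 SD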;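 also: 0% = 20 µM Hyamine control and 100% = vehicle cell control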). To be noted: 60 h, at 10 µM, stronger effect = lower value.
Experiment [14] can be described thus: inhibitors of the yeast RAM network, pilot screen, dse1pr::URA3 reporter, 5-FOA selection (AID 869;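 active = inhibition over a set limit, the all-compound mean plus 3 SD, in both replicate runs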;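 also: 0% = DMSO wells with no growth and 100% = 10 µM 1-NA-PP1 with full growth; RAM network block rescues cells from 5-FOA so hits raise OD615 growth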). To be noted: S. cerevisiae dse1pr::URA3 5-FOA growth, OD615, 2 d; at 10 µM; stronger effect = higher value; strain carries analog-sensitive mutant Cbk1 kinase.
Experiment [15] can be described thus: RAM signaling pathway blockade in yeast – S. cerevisiae, Pdr1DBD-CYC8 efflux-inhibited sensitized strain, primary screen (AID 1298;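 active = RAM network inhibition above 8.4% in each of two replicates, 3 SD over the compound average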;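 also: 0% = DMSO untreated cells without growth and 100% = 10 µM 1-NA-PP1 full growth; higher means more yeast growth rescued from 5-FOA killing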). The settings on record: S. cerevisiae cbk1-as DSE1-URA3 strain, 5-FOA growth OD615, 2 d; at 50 µM; stronger effect = higher value.
[16] abbreviates: H69AR cells + 2 uM doxorubicin, measured here: viability with 2 uM doxorubicin, stronger effect = lower value.
[17] abbreviates: H69AR cells, compound alone cytotoxicity.

Inconclusive results are not listed. Calls of active or inactive are those of the source.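 The calls were made as follows, unless noted: active = Her2 level under about 52% in both replicate screens, with viability over 70% of control (limit read from the data); inconclusive = Her2 under the limit in one screen only, or viability under 70%; inactive = Her2 level above the set limit.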

Chain of Receptor tyrosine-protein kinase erbB-2 (Homo sapiens) (P04626 whole entry, looked up): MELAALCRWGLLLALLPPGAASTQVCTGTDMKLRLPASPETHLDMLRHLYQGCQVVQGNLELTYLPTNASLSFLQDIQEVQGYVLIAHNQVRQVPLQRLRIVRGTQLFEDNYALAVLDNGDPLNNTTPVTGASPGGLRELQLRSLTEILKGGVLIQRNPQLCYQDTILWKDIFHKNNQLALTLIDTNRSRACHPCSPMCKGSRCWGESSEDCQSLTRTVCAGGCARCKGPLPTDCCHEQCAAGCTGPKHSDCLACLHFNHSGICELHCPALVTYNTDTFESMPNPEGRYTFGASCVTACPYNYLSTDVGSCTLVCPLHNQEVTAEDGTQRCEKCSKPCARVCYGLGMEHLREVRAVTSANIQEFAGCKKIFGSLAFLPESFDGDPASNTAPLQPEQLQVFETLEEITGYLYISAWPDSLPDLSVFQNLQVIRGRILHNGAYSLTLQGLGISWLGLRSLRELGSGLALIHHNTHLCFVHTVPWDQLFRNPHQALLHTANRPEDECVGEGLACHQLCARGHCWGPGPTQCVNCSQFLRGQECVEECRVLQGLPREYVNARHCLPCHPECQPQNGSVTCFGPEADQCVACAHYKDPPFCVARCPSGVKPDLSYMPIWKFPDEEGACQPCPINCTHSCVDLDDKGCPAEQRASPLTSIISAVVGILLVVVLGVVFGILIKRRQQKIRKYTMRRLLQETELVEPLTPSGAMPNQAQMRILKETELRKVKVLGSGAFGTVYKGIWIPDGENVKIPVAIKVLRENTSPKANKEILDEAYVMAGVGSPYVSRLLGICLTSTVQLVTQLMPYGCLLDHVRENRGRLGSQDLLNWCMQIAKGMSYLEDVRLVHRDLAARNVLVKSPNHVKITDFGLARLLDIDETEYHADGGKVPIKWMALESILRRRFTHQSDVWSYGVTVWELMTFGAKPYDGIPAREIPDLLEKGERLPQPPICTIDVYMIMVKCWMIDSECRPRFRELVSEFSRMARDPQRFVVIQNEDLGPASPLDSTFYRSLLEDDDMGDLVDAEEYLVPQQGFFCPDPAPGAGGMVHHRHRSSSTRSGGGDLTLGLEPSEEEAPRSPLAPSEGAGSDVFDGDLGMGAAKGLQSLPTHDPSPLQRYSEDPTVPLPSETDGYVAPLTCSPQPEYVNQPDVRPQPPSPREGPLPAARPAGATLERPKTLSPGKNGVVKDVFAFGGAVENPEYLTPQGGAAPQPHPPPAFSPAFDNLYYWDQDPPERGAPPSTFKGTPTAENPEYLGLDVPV

As for `CNC(=O)c1ccccc1NC(=O)c1c(O)c2c([nH]c1=O)CCCC2`, the viability in experiment [1] was 112%; in [3], 112% (inactive); in [4] it was 98.9% (inactive); in [5], 109% (inactive); in experiment [6] (setting [16]) it was 99.9%; in experiment [6] (setting [17]) it was 109%. Further, the figures for the viability in [12] and in [13] were 88.9% (inactive) and 94.5% (inactive), respectively. In experiment [2], the Her2 level is 79% (inactive). Further, the differential viability (reversal) in experiment [6] (H69AR cells + 2 uM doxorubicin) is 8.66% (inactive). Moreover, the inhibition was -1.71% (inactive) in experiment [7], 0.48% (inactive) in experiment [8] and 1.7% (inactive) in [14]. Besides, the growth inhibition in experiment [9] is -17.1% (inactive); in experiment [10], -10.1% (inactive). For the same compound, the viability increase in experiment [11] is -2.56% (inactive). Besides, the RAM network inhibition in experiment [15] was 3.36% (inactive).

In the case of `Cc1cccc(N2CCN(C(=O)Cn3nc(Cc4ccncc4)c4ccccc4c3=O)CC2)c1C`, the viability is 83% in experiment [1]; 83% (inactive) in [3]; 83.9% (inactive) in [4]; 75.9% (inactive) in experiment [5]; 83.5% in experiment [6] (setting [16]); 75.9% in experiment [6] (setting [17]). The viability is 70.7% (inactive) in experiment [12] and 76% (inactive) in experiment [13]. In addition, the Her2 level in experiment [2] was 82% (inactive). For the same compound, the differential viability (reversal) in [6] (H69AR cells + 2 uM doxorubicin) was -7.61% (inactive). Moreover, the inhibition in experiment [7] is -5.6% (inactive); in [8] it was 1.5% (inactive); in experiment [14] it was 0.445% (inactive). Also, the growth inhibition in experiment [9] is 1.35% (inactive); in experiment [10], 6.96% (inactive). For the same compound, the viability increase in experiment [11] is 1.06% (inactive). Further, the RAM network inhibition in experiment [15] is 3.21% (inactive).

As for `CCOC(=O)c1ccc(NS(=O)(=O)c2ccc3c(c2)oc(=O)n3C)cc1`, the viability in experiment [1] is 132%; in experiment [3], 132% (inactive); in experiment [4] it was 118% (inactive); in experiment [5], 113% (inactive); in experiment [6] (setting [16]) it was 105%; in experiment [6] (setting [17]), 113%. Besides, the viability was 101% (inactive) in experiment [12] and 86.4% (inactive) in [13]. The Her2 level in experiment [2] is 118% (inactive). The differential viability (reversal) in experiment [6] (H69AR cells + 2 uM doxorubicin) is 7.4% (inactive). The results for the inhibition in experiment [7], in [8] and in [14] were -0.77% (inactive), -2.17% (inactive) and 0.865% (inactive), respectively. Besides, the growth inhibition is -0.745% (inactive) in [9] and 3.2% (inactive) in [10]. In addition, in experiment [11], the viability increase is 1.82% (inactive). Moreover, the RAM network inhibition in experiment [15] is 2.11% (inactive).

Regarding `COc1ccc(N(CC(=O)Nc2cc(C)ccc2C)S(=O)(=O)c2c(C)nn(C)c2C)cc1`, the viability in [1] was 92%; in experiment [3], 92% (inactive); in experiment [4], 73.8% (inactive); in [5], 93.2% (inactive); in [6] (setting [16]) it was 93.6%; in [6] (setting [17]), 93.2%. Further, the viability is 83.8% (inactive) in experiment [12] and 80.3% (inactive) in experiment [13]. Moreover, the Her2 level in experiment [2] is 114% (inactive). The differential viability (reversal) in experiment [6] (H69AR cells + 2 uM doxorubicin) was -0.425% (inactive). The inhibition was -0.38% (inactive) in experiment [7], -3% (inactive) in experiment [8] and 0.14% (inactive) in experiment [14]. Further, the growth inhibition in [9] is -7.38% (inactive); in experiment [10] it was -20.5% (inactive). Moreover, in experiment [11], the viability increase was -2.75% (inactive). The RAM network inhibition in experiment [15] was 7.15% (inactive).

Turning to `COCCCN1C(=O)C(=O)/C(=C(/O)c2ccc(OCC(C)C)cc2C)C1c1cccnc1` (stereo not drawn), the viability in experiment [1] was 109%; in experiment [3] it was 109% (inactive); in experiment [4], 104% (inactive); in experiment [5], 98.1% (inactive); in experiment [6] (setting [16]), 96.6%; in experiment [6] (setting [17]), 98.1%. Moreover, the viability in [12] is 106% (inactive); in experiment [13] it was 95.6% (inactive). Moreover, the Her2 level in experiment [2] is 110% (inactive). In [6] (H69AR cells + 2 uM doxorubicin), the differential viability (reversal) was 1.47% (inactive). The inhibition is -2.21% (inactive) in experiment [7], -2.67% (inactive) in experiment [8] and 0.48% (inactive) in experiment [14]. The values for the growth inhibition in experiment [9] and in [10] were -1.21% (inactive) and 15.7% (inactive), respectively. The viability increase in [11] is 0.13% (inactive). For the same compound, the RAM network inhibition in experiment [15] is 2.11% (inactive).

As to `CCN(CC)c1ccc(NC(=O)CN2C(=O)CC(C)(C)S(=O)(=O)c3ccccc32)c(C)c1`, the viability in experiment [1] was 102%; in experiment [3], 102% (inactive); in experiment [4], 102% (inactive); in experiment [5], 84.8% (inactive); in [6] (setting [16]), 92.4%; in experiment [6] (setting [17]), 84.8%. For the same compound, the viability in experiment [12] is 63.6% (inactive); in experiment [13], 78.1% (inactive). Also, the Her2 level in experiment [2] is 111% (inactive). The differential viability (reversal) in experiment [6] (H69AR cells + 2 uM doxorubicin) is -7.56% (inactive). The values for the inhibition in experiment [7], in [8] and in experiment [14] were -4.8% (inactive), 0.83% (inactive) and 1.72% (inactive), respectively. Further, the growth inhibition was -6.69% (inactive) in experiment [9] and -16.1% (inactive) in [10]. Moreover, in experiment [11], the viability increase is -4.31% (inactive). For the same compound, in experiment [15], the RAM network inhibition is 3.26% (inactive).

Regarding `NC(=O)c1cccc2c1C(=O)N(C1CCCCC1)C2`, the viability in experiment [1] was 109%; in experiment [3], 109% (inactive); in [4], 76% (inactive); in experiment [5], 88.9% (inactive); in experiment [6] (setting [16]), 91.4%; in experiment [6] (setting [17]), 88.9%. In addition, the viability in experiment [12] was 101% (inactive); in experiment [13] it was 95.3% (inactive). Further, the Her2 level in experiment [2] was 99.5% (inactive). In addition, in experiment [6] (H69AR cells + 2 uM doxorubicin), the differential viability (reversal) was -2.49% (inactive). Besides, the inhibition in experiment [7] was -0.77% (inactive); in [8], -1.33% (inactive); in experiment [14], 0.59% (inactive). For the same compound, the growth inhibition was -7.48% (inactive) in experiment [9] and -4.63% (inactive) in experiment [10]. Further, the viability increase in experiment [11] is -0.58% (inactive). The RAM network inhibition in [15] is 3.36% (inactive).

With `CCOc1ccc(N(CC(=O)NCc2ccco2)S(=O)(=O)c2ccc(OC)c(OC)c2)cc1`, the viability in experiment [1] was 79%; in experiment [3] it was 79% (inactive); in [4], 89.3% (inactive); in [5] it was 83.7% (inactive); in experiment [6] (setting [16]), 83.2%; in experiment [6] (setting [17]) it was 83.7%. In addition, the viability in experiment [12] was 94.7% (inactive); in experiment [13] it was 90.4% (inactive). The Her2 level in experiment [2] was 85% (inactive). Also, the differential viability (reversal) in experiment [6] (H69AR cells + 2 uM doxorubicin) is 0.495% (inactive). The figures for the inhibition in experiment [7], in [8] and in experiment [14] were -3.51% (inactive), -6.5% (inactive) and 2.28% (inactive), respectively. For the same compound, the growth inhibition in [9] is -3.81% (inactive); in experiment [10], -16.6% (inactive). Also, in [11], the viability increase is -4.63% (inactive). The RAM network inhibition in experiment [15] is 2.74% (inactive).

Consider `CCC1CCCCN1CCCNC(=O)CC1Oc2ccc(C)cc2NC1=O` (stereo not drawn), for which the viability in [1] is 110%; in [3], 110% (inactive); in [4], 74.3% (inactive); in experiment [5] it was 89.1% (inactive); in experiment [6] (setting [16]), 92.9%; in experiment [6] (setting [17]), 89.1%. Besides, the viability is 95% (inactive) in [12] and 91.1% (inactive) in experiment [13]. In experiment [2], the Her2 level is 97.5% (inactive). Also, the differential viability (reversal) in experiment [6] (H69AR cells + 2 uM doxorubicin) was -3.82% (inactive). In addition, the figures for the inhibition in experiment [7], in [8] and in [14] were -2.27% (inactive), -0.49% (inactive) and 1.57% (inactive), respectively. Besides, the growth inhibition in experiment [9] is 2.28% (inactive); in experiment [10] it was 0.165% (inactive). Also, the viability increase in experiment [11] is -3.12% (inactive). Moreover, the RAM network inhibition in experiment [15] was 2.53% (inactive).

One may read the viability as a read-out of living cells in per cent, often relative to untreated cells. One may read the inhibition as the drop in the measured response relative to a control, in per cent.
